# Source: PubChem BioAssay (National Center for Advancing Translational Sciences (NCATS))
# HPGD inh: qHTS Assay for Inhibitors of HPGD (15-Hydroxyprostaglandin Dehydrogenase); 15-hydroxyprostaglandin dehydrogenase [NAD(+)] (Homo sapiens), P15428; purified HPGD, NADH fluorescence kinetic, PGE2 substrate; Potency, µM, inactives show top-dose activity change, negative = inhibition, usual class: inhibitors; 4.3% of 150,000 active; AID 894, 2007; further: potency means the concentration at half of the fitted maximal effect
# Target sequence (P15428 whole entry, looked up): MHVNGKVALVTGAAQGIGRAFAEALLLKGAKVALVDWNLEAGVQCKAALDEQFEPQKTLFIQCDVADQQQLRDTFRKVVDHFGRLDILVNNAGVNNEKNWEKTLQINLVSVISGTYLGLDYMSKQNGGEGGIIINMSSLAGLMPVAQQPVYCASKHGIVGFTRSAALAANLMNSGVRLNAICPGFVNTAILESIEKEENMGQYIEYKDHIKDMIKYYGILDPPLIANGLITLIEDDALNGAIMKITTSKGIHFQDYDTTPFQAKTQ
#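 20 nM HPGD preincubated 15 min at room temperature with compound in 50 mM Tris-HCl pH 8, 0.01% Tween 20. Started with 1 mM NAD+ and 30 uM prostaglandin E2; NADH fluorescence (360/450 nm) read 5 times over 30-s intervals, last minus first.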
# PNC assembly inh: High Content Assay for Compounds that inhibit the Assembly of the Perinucleolar Compartment; activity change (PNC), negative = inhibition, % at 10 µM; AID 2417, 2010; 3.1% of 140,000 active; PC3M PTB-GFP, PNC prevalence imaging, 16 h; stronger effect = lower value;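 active means readout at or below -70, meaning at least 70% loss of cells showing the perinucleolar compartment, a nuclear body marking cancer cells; inconclusive means readout between -30 and a set limit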;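 further: plate controls were DMSO wells for no effect and camptothecin positive control wells for full effect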
#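 Compounds are pinned in duplicate onto adhered PC3M cells stably expressing GFP-tagged PTB and incubated 16 h at 37 C. Cells are then fixed, nuclei stained with Hoechst, and PNC-positive cells counted.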
# ALDH1A1 inh: qHTS Assay for Inhibitors of Aldehyde Dehydrogenase 1 (ALDH1A1); Aldehyde dehydrogenase 1A1 (Homo sapiens), P00352; Purified ALDH1A1, NADH fluorescence, propionaldehyde substrate; Potency, µM (titrated, usually from 75.3 µM), for the others: top-dose activity, negative = inhibition, hits mostly inhibitors; 7.3% of 220,000 active; AID 1030, 2008;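 further: potency means the concentration at half of the fitted maximal effect; plate controls were no enzyme wells and a reference inhibitor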
# Starred values were filed as active, the others as inactive; ? = inconclusive; . = not tested or not shown; [ ] = remark or other dose. Sampled rows, rich in hits. Any-hit rate of the full collection: about 11%. Unless noted, the call rests on the fitted dose curve; in most records, active means well fitted inhibition curve with a large enough effect (not every such curve was filed as active); inconclusive means small, poorly fitted or top-dose-only effect, or another doubt; inactive means no such curve, though single readings can be large or run the other way. Unless noted, on the % scale 0 is the no-effect control and ±100 the full control effect.
SMILES,HPGD inh,PNC assembly inh,ALDH1A1 inh
CCOc1cc(C(=O)OCC(=O)NCc2ccco2)cc(OCC)c1OCC,-1.8%,-6.2,-5.6%
CC(=O)N1CCC(N(CCN2CCOCC2)C(=S)Nc2c(C)cccc2C)CC1,-12.3%,10.0,5.9%
CC(C)(C)C1CCc2c(sc(NC(=O)C3CCCO3)c2C(N)=O)C1 (stereo unspecified),-8.8%,?,?
N=c1sccn1CC(=O)Nc1cc(S(=O)(=O)N2CCCCC2)ccc1Cl,.,.,-2.1%
COC(=O)C1=C(C)NC(C)=C([N+](=O)[O-])[C@H]1c1ccccc1C(F)(F)F,0.7%,.,-2.7%
C[C@@H]1C[C@](C)(C(=O)c2ccco2)C=C1c1ccco1,-8.4%,.,14.1µM*
O=C(CSc1nc2[nH]ncc2c(=O)n1-c1ccccc1)c1ccc2c(c1)OCCO2,-0.1%,-11.7,0.316µM*
CC(=O)OCc1c(F)c(F)c(-n2nc(C)cc2C)c(F)c1F,1.8%,?,5.1%
O=C(CN1C(=O)C2C3C=CC(C3)C2C1=O)Nc1ccc(C(=O)O)cc1 (stereo unspecified),-10.9%,72.4,7.5%
Cc1ccc(O)c(C(CC(=O)NC2CCCCC2)c2ccccc2)c1 (stereo unspecified),.,.,5.0%
O=C(Nc1cccc(F)c1)C1CCN(C(=O)c2ccccc2Cl)CC1,-2.2%,?,-8.6%
Cc1ccc(OCc2ccc(C(=O)O)o2)c([N+](=O)[O-])c1,-17.6%,-16.1,?
COC(=O)c1c(NC(=O)C2CCCO2)sc2c1CCC2 (stereo unspecified),-24.3%,?,14.1µM*
COc1ccc2c(Cl)c(C(=O)N/N=C/c3ccc4c(c3)OCO4)sc2c1,?,53.0,?
COC(=O)[C@@]1(Cc2ccc(OC)cc2)[C@H]2c3cc(C(=O)N(C)C)n(Cc4cc(C)n(C)n4)c3C[C@H]2CN1C(=O)c1ccccc1,-11.1%,.,0.2%
O=C(NCc1ccc(-n2cccc2)cc1)c1cccc(F)c1,.,.,15.8µM*
CCOc1ccc(OCC)c(NC(=O)C2CCN(c3ncccn3)CC2)c1,-5.3%,15.2,4.4%
Cc1ccc(-c2noc(CCC(=O)NCc3ccco3)n2)cc1,28.2µM*,21.9,?
CC(=O)c1ccc(N=C2SCCCN2C(=O)C2CCCC2)cc1,.,.,8.9%
COc1ccc(Cn2nnnc2C(c2cc(OC)ccc2OC)N2CCC(C(N)=O)CC2)cc1 (stereo unspecified),-4.8%,11.0,14.1µM*
CCCCNC(=O)COC(=O)c1ccc(F)cc1Cl,.,.,2.2%
Cc1c(/C=N/NC(=O)c2ccc(O)cc2)c2ccccn2c1C(=O)c1ccc(F)cc1,-7.7%,36.8,0.1%
CN(NC1OC(=O)c2ccccc21)c1ccc(C(F)(F)F)cc1[N+](=O)[O-] (stereo unspecified),.,.,2.5%
O=C1/C(=C\c2ccc(-c3ccccc3[N+](=O)[O-])o2)C(c2ccccc2)=NN1c1ccccc1,?,-85.9*,-10.5%
C/C(=N\Nc1ccc(Cl)c(C(=O)O)c1)c1cc2ccccc2o1,.,.,0.8%
SMILES,HPGD inh,PNC assembly inh,ALDH1A1 inh
CC1CC/C(=N/Nc2ccccc2)C(=O)N1 (stereo unspecified),-3.0%,-13.4,?
CCN1CCN(C(c2cccc(OC)c2)c2sc3nc(C)nn3c2O)CC1 (stereo unspecified),-6.2%,?,7.7%
Cc1[nH]c(C(=O)N2CCCCC2)c(C)c1C(=O)NC1CCCCC1,-22.4%,.,4.9%
COc1cc(/C=N/NC(=S)Nc2cccc(C(=O)O)c2)cc(OC)c1OC,-22.9%,-26.7,14.1µM*
O=S(=O)(Nc1cccc(S(=O)(=O)N2CCCCCC2)c1)c1ccccc1,.,.,2µM*
COc1ccccc1Nc1ccc([N+](=O)[O-])cc1N,-11.3%,9.4,-7.7%
CC1CCN(S(=O)(=O)c2ccc(NC(=O)CSc3nnnn3C)cc2)CC1,-5.3%,?,0.3%
O=C(Cn1[nH]c(=O)c2ccccc2c1=O)N1CC=C(c2ccccc2)CC1,-20.9%,-18.8,5.2%
O=[N+]([O-])c1cc(S(=O)(=O)NCCN2CCOCC2)ccc1Sc1nnnn1-c1ccccc1,-8.4%,-15.2,14.1µM*
Cc1nn(-c2ccc(F)cc2)c(C)c1/C=C/C(=O)N1CCNC(=O)C1,.,.,-12.1%
S=C(Nc1ccccc1)N(CCN1CCOCC1)Cc1cccc(Cl)c1,.,.,-11.3%
COc1ccc(C)cc1-n1nnnc1SCC(=O)Nc1cccnc1Cl,-4.3%,25.3,?
O=C(COc1ccc(S(=O)(=O)N2CCCC2)cc1Cl)NCc1ccc2c(c1)OCO2,-16.0%,-107.1*,5.01µM*
CNC(=O)NC(=O)CSc1nc2ccccc2n1CCOC,-4.7%,13.2,-0.5%
C#CCOc1ccc(Cl)cc1/C=N/O,?,?,7.3%
CCOc1ccc(Cl)cc1/C=N/NC(=O)c1ccccc1,-20.2%,-7.3,-1.1%
CCOC(=O)/C(=N/O)C1=NC(C)(C)Cc2cc(C)c(C)cc21,.,.,2.1%
Cc1nn(-c2ccc(Cl)c(Cl)c2)c(=O)c2ccccc12,-17.0%,10.9,2.2%
Cc1ccc(N(CC(=O)NC2CCCC2)C(=O)c2c(C)noc2C)cc1C,-1.9%,?,0.6%
COCCNc1nnc(SCC(=O)NNC(=O)c2ccccc2)s1,.,.,7.6%
COC(=O)CNC(=O)C(NC(=O)OCc1ccccc1)C(C)C (stereo unspecified),.,.,6.8%
CC(O)c1nc2ccccc2n1CC(=O)Nc1ccc2c(c1)OCCO2 (stereo unspecified),.,.,4.1%
CS(=O)(=O)N(CC(=O)NCc1ccncc1)c1ccc(F)c(Cl)c1,.,.,14.5%
c1ccc2oc(SCc3cn4ccccc4n3)nc2c1,-19.6%,-27.3,3.16µM*
COc1ccc2cc(CN(Cc3ccco3)C(c3nnnn3C3CCCCC3)C(C)C)c(=O)[nH]c2c1 (stereo unspecified),-15.9%,5.7,15.8µM*
SMILES,HPGD inh,PNC assembly inh,ALDH1A1 inh
CC(=O)NC1C(O)C[C@@](O)(C(=O)O)OC1[C@@H](O)C(O)CO (stereo partly specified),2.1%,.,4.6%
CN(C)CCOC(=O)CCCCCCCCC(=O)OCCN(C)C,.,.,-14.1%
Clc1ccc(-c2nnc(COc3ncnc4sccc34)o2)cc1,-15.4%,-26.3,-5.2%
CC(C)OC(=O)CC12CN(C)CC(CC(=O)OC(C)C)(CN(C)C1)C2=O,-5.2%,45.3,5.6%
COC(=O)c1ccc(NC(=O)C2CCCN2S(=O)(=O)c2ccc(OC)cc2)cc1 (stereo unspecified),-3.9%,?,?
CCOC(=O)c1c(C)nc2ccc(C)cn12,-6.2%,4.5,0.9%
CC(NC(=O)CCN1C(=O)c2ccccc2C1=O)c1ccc2c(c1)CCCC2 (stereo unspecified),-3.4%,-113.4*,?
O=C(O)C1CCCN(S(=O)(=O)c2cccs2)C1 (stereo unspecified),-14.0%,-100.0*,1.0%
COc1ccc(C(=O)OCCNC(=O)c2c(Cl)nc3ccccn23)cc1,25.1µM*,?,-0.2%
Nc1ccc(-c2cnc(-c3ccc(N)cc3)nc2)cc1,?,-123.3*,?
Cc1noc(C)c1C(=O)N1CCC2(CC1)CCN(c1cccc(-c3ccccc3)c1)CC2,-17.8%,.,?
Cc1ccc(-c2csc3ncnc(-n4nc(C)cc4N)c23)cc1,-13.4%,6.7,2µM*
